PubChem BioAssay (Tox21)
Inconclusive results are not listed. Calls of active or inactive are those of the source. Unless noted, calls come from the whole dose curve; as a rule, active = well fitted curve in the direction sought with a large enough effect in the repeat runs; inconclusive = weak or mixed curves; inactive = no such curve, though single readings can be large; an effect the other way counts as inactive or inconclusive.

Assays:
[1] = qHTS assay to identify small molecule agonists of the vitamin D receptor (VDR) signaling pathway - cell viability counter screen (AID 743224); note: nearly all actives have a fitted effect of over 50% in size; note: potency is the fitted concentration of half-maximal effect; for activity change, negative = cytotoxicity: % is set by controls: 0 for no effect and ±100 for the full control effect
Outline: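 Plated VDR-bla cells (4 h, 37C) received compound, incubated 16 h, then LiveBLAzer substrate 2 h RT; CellTiter-Glo added afterwards, luminescence read at 30 min.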

[2] = qHTS assay to identify small molecule antagonists of the vitamin D receptor (VDR) signaling pathway - cell viability counter screen (AID 743225); note: % is set by controls: 0 for no effect and ±100 for the full control effect; nearly all actives have a fitted effect of over 50% in size
Outline: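 VDR-bla HEK 293T cells, 4 h pre-incubation at 37C, then compound plus 1-alpha,25-dihydroxyvitamin D3 (3 nM final) for 16 h. After the beta-lactamase FRET read, CellTiter-Glo was added to the same wells; luminescence after 30 min at room temperature.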

[3] = qHTS assay to identify small molecule agonists of the NFkB signaling pathway - cell viability counter screen (AID 1159515; calls by dose curve; note: % is set by controls: 0 for no effect and ±100 for the full control effect; nearly all actives have a fitted effect of over 55% in size)
Outline: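 Using the same wells as the NFkB reporter read, ME-180 NFkB-bla cells given compounds for 5 hr were assessed for viability via CellTiter-Glo, with luminescence taken after a 30 min room-temperature incubation.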

[4] = qHTS assay to identify small molecule agonists of the endoplasmic reticulum stress response signaling pathway (AID 1159516; active = well fitted activation curve with a large enough effect in the signal ratio in the repeat runs, not every such curve was filed as active; the % refers to the signal ratio; note: potency is the fitted concentration of half-maximal effect; for activation: % is set by controls: 0 for no effect and ±100 for the full control effect)
Outline: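 An ESRE-bla HeLa cell assay: compounds were pin-transferred from DMSO onto overnight-plated cells and left 5 hr at 37 C. Substrate was then loaded for 2 hr at room temperature before reading fluorescence at 460 nm and 530 nm.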

[5] = qHTS assay to identify small molecule antagonists of the retinoid-related orphan receptor gamma (ROR-gamma) signaling pathway - cell viability counter screen (AID 1159520); note: % is set by controls: 0 for no effect and ±100 for the full control effect; nearly all actives have a fitted effect of over 50% in size
Outline: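 Tet-on ROR gamma CHO cells were given compounds for 2 hr, then doxycycline hyclate at 1 uM final, and incubated 16 hr at 37 C. Viability was measured as ATP content by CellTiter-Glo luminescence.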

[6] = biological target: Nuclear receptor ROR-gamma (Homo sapiens) (UniProt P51449); test: qHTS assay to identify small molecule antagonists of the retinoid-related orphan receptor gamma (ROR-gamma) signaling pathway (AID 1159521;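 note: CHO cells with doxycycline inducible ROR-gamma driving an RORE luciferase reporter; top concentration of the series differs between compounds; % is set by controls: 0 for no effect and ±100 for the full control effect; nearly all actives have a fitted effect of over 50% in size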)
Outline: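 Tet-on RORγ CHO cells carrying a ROR response element–luciferase reporter were pretreated with compounds for 2 h, then induced with 1 uM (final) doxycycline hyclate for 16 h at 37 C. Antagonism was read as decreased ONE-Glo luminescence.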

[7] = qHTS assay to identify small molecule agonists of the AP-1 signaling pathway - cell viability counter screen (AID 1159525; calls by dose curve; note: nearly all actives have a fitted effect of over 55% in size)
Outline: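 AP-1-bla ME-180 cells in Opti-MEM with 0.5% dialyzed FBS, compound exposure 5 h at 37 C in 15-point titration. Viability read in the same wells as ATP content by CellTiter-Glo luminescence, normalised to tetra-n-octylammonium bromide and DMSO controls.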

[8] = qHTS assay to identify small molecule agonists of the AP-1 signaling pathway (AID 1159526; calls by dose curve; note: % is set by controls: 0 for no effect and ±100 for the full control effect)
[9] = biological target: Retinoic acid receptor RXR-alpha (Homo sapiens) (UniProt P19793); test: qHTS assay to identify small molecule agonists of the RXR signaling pathway (AID 1159527; calls by dose curve; note: nearly all actives have a fitted effect of over 35% in size; note: potency is the fitted concentration of half-maximal effect; for activation: % is set by controls: 0 for no effect and ±100 for the full control effect)
Outline: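 GeneBLAzer RXR-alpha-UAS-bla HEK 293T cells in medium with 2% charcoal-stripped FBS, pre-incubated 5 hr at 37 C, then exposed to compounds 16 hr. Beta-lactamase reporter read by FRET substrate, 2 hr room temperature, 460/530 nm emission.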

[10] = qHTS assay to identify small molecule agonists of the RXR signaling pathway - cell viability counter screen (AID 1159529)
Outline: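 RXR-alpha-UAS-bla HEK 293T cells in medium with 2% charcoal-stripped FBS were preincubated 5 hr, then exposed to compounds for 16 hr at 37 C. Viability was read as CellTiter-Glo luminescence after 30 min at room temperature.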

[11] = qHTS assay to identify small molecule antagonists of the retinoid acid receptor (RAR) signaling pathway - cell viability counter screen (AID 1159551); note: % is set by controls: 0 for no effect and ±100 for the full control effect; nearly all actives have a fitted effect of over 35% in size
Outline: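 Retinol-stimulated (1 uM final) C3RL4 cells, compound 6 h, 37 C; readout CellTiter-Glo luminescence (ATP) after 30 min RT incubation.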

[12] = qHTS assay to identify small molecule antagonists of the retinoic acid receptor (RAR) signaling pathway (AID 1159552)
Outline: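 RARE-luc C3RL4 cells; cpds + 1 uM (final) retinol, 6 hr, 37 C/5% CO2; luciferase reagent, 30 min RT, luminescence readout. Inhibitors of retinol-driven signal scored.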

[13] = qHTS assay to identify small molecule agonists of the retinoic acid receptor (RAR) signaling pathway (AID 1159553); conditions: C3RL4 RARE luciferase reporter, agonist, 6 h; activation: at 73.3 µM (top of the series) unless noted; note: potency is the fitted concentration of half-maximal effect
Outline: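 Reporter readout comes from luciferase under RARE control in C3RL4 cells; compound exposure lasts 6 hr at 37 C in 5% CO2, and luminescence is recorded following a 30 min room-temperature incubation with reagent.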

Retinoic acid receptor RXR-alpha (Homo sapiens), sequence (P19793 whole entry, looked up): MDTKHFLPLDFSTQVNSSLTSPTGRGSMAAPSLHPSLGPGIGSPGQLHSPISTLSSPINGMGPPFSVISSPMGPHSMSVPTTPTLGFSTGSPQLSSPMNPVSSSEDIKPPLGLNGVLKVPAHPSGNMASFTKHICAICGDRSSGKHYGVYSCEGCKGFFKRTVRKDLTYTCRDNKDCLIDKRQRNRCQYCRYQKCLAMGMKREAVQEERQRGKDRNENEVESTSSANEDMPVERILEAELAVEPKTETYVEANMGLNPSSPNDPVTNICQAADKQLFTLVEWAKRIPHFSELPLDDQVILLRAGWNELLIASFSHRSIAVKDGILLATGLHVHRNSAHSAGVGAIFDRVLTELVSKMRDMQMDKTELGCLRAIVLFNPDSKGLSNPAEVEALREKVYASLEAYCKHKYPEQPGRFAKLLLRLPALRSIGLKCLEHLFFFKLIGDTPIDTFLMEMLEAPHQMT

OC[C@@H](O)[C@@H](O)CO
inactive: Potency [1] | Potency [2] | Potency [3] | Potency [4] | Potency [5] | Potency [6] | Potency [7] | Potency [8] | Potency [9] | Potency [10] | Potency [11] | Potency [12] | Potency [13]

CCCCCC/C=C\CCCCCCCC(=O)O
inactive: Potency [1] | Potency [3] | Potency [4] | Potency [5] | Potency [6] | Potency [10] | Potency [11] | Potency [12] | Potency [13]

O=C(O)[C@H](O)[C@@H](O)[C@H](O[C@@H]1O[C@H](CO)[C@H](O)[C@H](O)[C@H]1O)[C@H](O)CO
inactive: Potency [1] | Potency [2] | Potency [3] | Potency [4] | Potency [5] | Potency [6] | Potency [8] | Potency [9] | Potency [10] | Potency [11]

O[C@@H]([C@H](O)[C@H](O)CBr)[C@H](O)CBr
inactive: Potency [1] | Potency [2] | Potency [3] | Potency [4] | Potency [5] | Potency [6] | Potency [7] | Potency [8] | Potency [9] | Potency [10] | Potency [11] | Potency [12] | Potency [13]

CCO[Si](OCC)(OCC)OCC
inactive: Potency [1] | Potency [2] | Potency [3] | Potency [4] | Potency [5] | Potency [6] | Potency [7] | Potency [8] | Potency [10] | Potency [11] | Potency [12] | Potency [13]

C=CC(C)(CCC=C(C)C)OC=O (stereo unspecified)
inactive: Potency [1] | Potency [2] | Potency [3] | Potency [4] | Potency [5] | Potency [6] | Potency [7] | Potency [8] | Potency [9] | Potency [10] | Potency [11]

CC(C)(C)NSc1nc2ccccc2s1
active: activation [13] 7.05% [at 94.8 µM]
inactive: Potency [1] | Potency [2] | Potency [3] | Potency [4] | Potency [5] | Potency [6] | Potency [7] | Potency [10] | Potency [11] | Potency [12]

COC(=O)c1ccccc1C
inactive: Potency [1] | Potency [2] | Potency [3] | Potency [4] | Potency [5] | Potency [7] | Potency [8] | Potency [9] | Potency [10] | Potency [11] | Potency [12] | Potency [13]

CC(=O)Oc1cc2c(s1)CCN(C(C(=O)C1CC1)c1ccccc1F)C2 (stereo unspecified)
inactive: Potency [1] | Potency [3] | Potency [4] | Potency [5] | Potency [6] | Potency [7] | Potency [8] | Potency [10] | Potency [11] | Potency [13]

C=C(C)C(=O)OCCCCCCCCCC
active: Potency [1] 44 µM
inactive: Potency [2] | Potency [3] | Potency [4] | Potency [5] | Potency [6] | Potency [7]

CCC(CC)C(C)CCOC(C)=O (stereo unspecified)
inactive: Potency [1] | Potency [2] | Potency [3] | Potency [4] | Potency [5] | Potency [6] | Potency [7] | Potency [8] | Potency [9] | Potency [10] | Potency [11] | Potency [12] | Potency [13]

CCCCOC(=O)CO
inactive: Potency [1] | Potency [2] | Potency [3] | Potency [4] | Potency [5] | Potency [6] | Potency [7] | Potency [8] | Potency [9] | Potency [10] | Potency [11]

CC(C)CCOC(=O)/C=C/c1ccccc1
inactive: Potency [1] | Potency [2] | Potency [3] | Potency [4] | Potency [5] | Potency [6] | Potency [7] | Potency [8] | Potency [9] | Potency [10] | Potency [11] | Potency [12]
active: Potency [13] 10.9 µM

O=S(=O)(O)c1ccc(Nc2nc(Nc3ccc(/C=C/c4ccc(Nc5nc(Nc6ccc(S(=O)(=O)O)cc6)nc(N(CCO)CCO)n5)cc4S(=O)(=O)O)c(S(=O)(=O)O)c3)nc(N(CCO)CCO)n2)cc1
active: Potency [4] 37.1 µM | Potency [9] 26.3 µM
inactive: Potency [1] | Potency [2] | Potency [3] | Potency [5] | Potency [6] | Potency [7] | Potency [10] | Potency [11] | Potency [12] | Potency [13]

O=[N+]([O-])c1ccc(F)c(Cl)c1
inactive: Potency [1] | Potency [2] | Potency [3] | Potency [4] | Potency [5] | Potency [6] | Potency [7] | Potency [8] | Potency [9] | Potency [11] | Potency [12] | Potency [13]

O=C(O)c1ccc2cc(C(=O)O)ccc2c1
inactive: Potency [1] | Potency [2] | Potency [3] | Potency [4] | Potency [5] | Potency [6] | Potency [7] | Potency [8] | Potency [9] | Potency [10] | Potency [11] | Potency [12] | Potency [13]

Cc1nc2n(c(=O)c1CCN1CCC(c3noc4cc(F)ccc34)CC1)CCCC2
inactive: Potency [1] | Potency [2] | Potency [3] | Potency [4] | Potency [5] | Potency [6] | Potency [7] | Potency [8] | Potency [9] | Potency [11] | Potency [12] | Potency [13]

CC(C)Cn1cnc2c(N)nc3ccccc3c21
inactive: Potency [1] | Potency [2] | Potency [3] | Potency [4] | activity, negative = cytotoxicity [5] -2.84% [at 19 µM] | activity change, negative = inhibition [6] 5.43% [at 19 µM] | viability change, negative = cytotoxic [7] 9.4% [at 15.8 µM] | activation [9] 13.7% [at 15.8 µM] | activity change, negative = cytotoxicity [10] 1.15% [at 15.8 µM] | activity change, negative = cytotoxicity [11] -0.222% [at 19 µM] | activity, negative = inhibition [12] 2.71% [at 19 µM] | Potency [13]
